The text below walks through data of PubChem BioAssay (NCI).

The structures appear in SMILES notation. Compounds without any hit were thinned out: in the full panel of roughly 83,000, 20% have a hit.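 Testing used 96-well plates and a 48-hour single-concentration exposure. Example: -40 means 40% of the starting cells died.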 Unmarked numbers belong to inactive results. Active and inactive are the calls of the source.

For this assay, the system named is OVCAR-3 ovarian. Briefly: NCI-60 one-dose screen, 48 h (100 = growth as untreated, 0 = no growth, -100 = all killed). To be noted: 10 µM. Here is the method:
Growth inhibition of the OVCAR-3 human tumor cell line is measured as a screen for anti-cancer activity. Cells are grown in 96 well plates and exposed to the test compound for 48 hours. Compounds are tested at a single concentration, which is 10^-5 M for most compounds. The reported endpoint is percent growth (GI% or GIPRCNT), where numbers from 0 - 100% represent growth inhibition, and numbers from -100% - 0 represent cell death. For example, a value of 40 represents 60% growth inhibition. A value of 0 means no net growth occurred over the course of the experiment. A value of -40 indicates 40% of cells at the beginning of the experiment died by the end of the experiment. A value of -100 means all cells are dead at the end of the experiment.
NCI-60 Human Tumor Cell Lines Screen was performed using the standard one-dose NCI protocol, which is described in more detail at https://dtp.cancer.gov/discovery_development/nci-60/default.htm.
Compounds with GIPRCNT values below 10 were considered active. Activity score was based on GIPRCNT using the following formula: […]
Score is 0 for GIPRCNT values of 100 or above, 50 for GIPRCNT values of 0, and 100 for GIPRCNT values of -100.
For `CN(C)c1nc(N)c2nccnc2n1`, the growth was 105%.

With `COc1ccc(-c2nn(-c3cccc(Cl)c3)cc2-c2c(C#N)c(=O)n3[nH]c(-c4ccccc4)nc3c2C#N)cc1`, the growth was 109%.

`Cc1cc(Br)nnc1Br`: the growth was 112%.

For the molecule `O=C(CSc1nnc(-c2cccnc2SCc2ccccc2)o1)Nc1nc(Cl)cc(Cl)n1`, the growth is 106%.

For `CCOC(=O)C(C)(c1ccccc1)c1ccccc1`, the growth is 107%.

`CC(C)(C)OC(=O)N1CCc2c(sc3ncnc(N/N=C/c4ccc(Br)cc4)c23)C1`: the growth is 86.4%.

For the molecule `c1ccc2c(c1)Cc1ccccc1N2CCN1CCCCC1`, the growth is 108%.

For `CN(C)CCC1(c2ccccc2)CCN(C)C1=O` (stereo not given), the growth is 99.5%.

Take `Nc1ccc(-c2cccs2)cc1NC(=O)c1ccc(CCCC(=O)Nc2ccc(C3CC3N)cc2)cc1` (stereo not given): the growth was 63%.

Consider `O=[N+]([O-])c1cc(Cl)cc(Cl)c1O`, for which the growth was 109%.

As to `O=C(O)c1ccc(-n2cc(CNc3ccc(Cl)cc3)c(-c3ccccc3)n2)cc1`, the growth was 98.6%.

For the molecule `CCOC(=O)N/N=C/c1ccc(OC)c(OC)c1`, the growth is 128%.

As to `CS(=O)(=O)c1nccc(-c2c(-c3cccc(OCc4ccc(F)cc4)c3)nc3sccn23)n1`, the growth is 88.3%.

In the case of `COc1ccc(C(=O)c2ccccc2CN2C(=O)c3ccccc3C2=O)cc1`, the growth was 105%.

Turning to `O=C(COc1cccc(/C=C2\CSc3ccc(Cl)cc3C2=O)c1)c1ccc(Cl)cc1`, the growth is 90.3%.

Consider `CCN(CC)CC(=O)N(CC)c1ccc(C)c(Cl)c1`, for which the growth is 102%.

`COc1ccc(N(C)c2ncnc3occ(C)c23)cc1`: the growth is -39.9% (active).

For the molecule `S=C1N(c2ccccc2)CN(C2CCCCC2)CN1c1ccccc1`, the growth was 106%.

Take `COc1ccccc1-n1c(-c2sc(NC(C)=O)nc2C)n[nH]c1=S`: the growth is 135%.

Turning to `Brc1ccc2c(c1)-c1ccccc1C1=NCCN12`, the growth is -32.7% (active).

In the case of `CN1CCc2c(sc3nc4n(-c5ccc(Cl)cc5)c(=O)[nH]n4c(=O)c23)C1`, the growth is 106%.

`Nc1cc(Br)c(-c2nn3c(CCC(=O)c4nc5ccccc5[nH]4)nnc3s2)c(Br)c1`: the growth is 105%.

As for `Cc1ccc(-c2c3c(N)nc(-c4cccnc4)nc3nc3c2c(C)nn3-c2ccccc2)cc1`, the growth was 104%.

For the molecule `CCn1c2ccc(O)cc2c2c(C)c3c[n+](C)ccc3c(C)c21`, the growth is 37.8%.

For the molecule `CCOc1ccccc1/C=N\N=C\c1ccccc1O`, the growth was 88.9%.

Consider `Cc1cn(-c2cc(F)cc(NC(=O)c3ccc(C)c(Nc4nccc(-c5cccnc5)n4)c3)c2)cn1`, for which the growth was -30.9% (active).

On to `CCn1c(SC/C(=N/O)c2ccccc2)nnc1-c1ccccc1`, for which the growth is 121%.

Consider `Cc1ccc(NCCNCC(C)(C)O)c2c(=O)c3ccc(Cl)cc3sc12`, for which the growth was -13.4% (active).

Take `COc1ccc(C(=O)N/N=C/c2cc(C(F)(F)F)ccc2Cl)cc1`: the growth was 108%.

For the molecule `COc1ccc(-c2nn(-c3cccc(Cl)c3)cc2/C=C2\NC(=S)N(c3ccc(Cl)cc3)C2=O)cc1`, the growth is 0.69% (active).

As to `O=[N+]([O-])c1cccc(/C=N/NC(=S)NC23CC4CC(CC(C4)C2)C3)c1`, the growth is 85.9%.

On to `COc1cc(C(=O)n2nc(-c3cc(OC)c(OC)c(OC)c3)nc2N)cc(OC)c1OC`, for which the growth is 101%.

In the case of `Cc1cccc(N=Cc2ccccc2O)c1C`, the growth was 113%.

On to `COc1cc(C2C(C#N)=C(N)Oc3cc(O)ccc32)cc(OC)c1OC` (stereo not given), for which the growth was -38.2% (active).

For the molecule `CN1CCN(CCCn2c(=O)c3sc4ncccc4c3n3nnc(-c4ccccc4)c23)CC1`, the growth was -47.4% (active).

Take `N#Cc1c(N)nc(-c2cc(F)cc(C(F)(F)F)c2)nc1-c1ccccc1F`: the growth is 37.5%.

As to `CC(=O)N[C@H](C(=O)N[C@@H](CCCNC(=N)N)C(=O)N[C@@H](CCCCN)C(=O)N[C@@H](CCCNC(=N)N)C(=O)NC(C(=O)N[C@@H](CC(C)C)C(=O)N[C@@H](CCCNC(=N)N)C(=O)N[C@@]1(C)CCC/C=C\CCC[C@@](C)(C(=O)N[C@@H](CCCNC(=N)N)C(=O)N[C@@H](CCC(=O)O)C(=O)N[C@@H](CC(C)C)C(=O)N[C@H](C(=O)N[C@@H](CCC(=O)O)C(N)=O)C(C)C)NC(=O)[C@H](CCC(N)=O)NC(=O)[C@H](CC(C)C)NC(=O)[C@H](CC(C)C)NC1=O)[C@@H](C)O)C(C)C` (stereo not given in full), the growth was 16.8%.

Regarding `N#Cc1cnn(C(=O)c2nn(-c3ccc(Cl)cc3)cc2O)c1N`, the growth is -0.517% (active).

As to `Cc1nc2n(c(=O)c1CCN1CCC(c3noc4cc(F)ccc34)CC1)CCC[C@@H]2O`, the growth was 106%.

As for `O=[N+]([O-])c1ccc2ncccc2c1Cl`, the growth is 40.7%.
